Assay [1] can be described thus: AP1 Signaling Pathway (AID 357; active = well fitted curve in either direction with a large enough effect, not every such curve was filed as active;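 note: ME-180 reporter cells stimulated with EGF at its EC50 level; % is set by controls: 0 for no effect and ±100 for the full control effect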). To be noted: ME-180 AP-1-bla reporter, EGF-induced, beta-lactamase ratio, 5 h; at 7.69 µM (top of the series) unless noted. In outline: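 AP-1-bla ME-180 cells, Opti-MEM + 0.5% dialyzed FBS, plated overnight 37 °C. Cpd titration + EC50 EGF, 5 h 37 °C. CCF4 2.5 h RT; ex 405, em 460/530 ratio → %activity, AC50.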
Assay [2] deals with Cytochrome P450 1A2 (Homo sapiens) (UniProt P05177). In words: p450-cyp1a2 (AID 410; calls by dose curve; note: potency is the fitted concentration of half-maximal effect;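 for activity change, negative = inhibition: -100% = full effect of reference inhibitor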). In outline:
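Read-out is luminescence from luciferin produced by CYP1A2 demethylation of Luciferin-ME (100uM, at Km). Detection reagent stopped the 60 min NADPH-dependent reaction; signals were normalized to 57 uM furafylline.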

Assay [3] in a line: NFAT Signaling Pathway (AID 444; active = well fitted curve in either direction with a large enough effect, not every such curve was filed as active;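 note: carbachol stimulus at about its EC50 of 1 µM final; % is set by controls: 0 for no effect and ±100 for the full control effect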). To be noted: Jurkat NFAT-bla M1, carbachol, beta-lactamase ratio, 5 h; at 7.69 µM (top of the series) unless noted. In outline:
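Read-out: CCF4 FRET ratio (460 nm/530 nm) after 1 h RT dye loading, used for %activity and AC50 from titration series. Cells: Jurkat NFAT-β-lactamase/M1 line, treated with compound plus 1 uM carbachol for 5 h, 37 °C.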

A short description of assay [4]: Stat Signaling Pathway (AID 446; active = well fitted curve in either direction with a large enough effect, not every such curve was filed as active;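 note: ME-180 cervical cancer cells given 40 pM IL-6 alongside compound; SIE-controlled beta-lactamase reporter measured as 460/530 nm FRET emission ratio; % is set by controls: 0 for no effect and ±100 for the full control effect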). To be noted: ME-180 (cervical carcinoma) SIE beta-lactamase reporter, IL-6 stimulated, 5 h; at 7.69 µM (top of the series) unless noted. In outline: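 Overnight-plated ME-180 cells bearing a STAT Inducible Element beta-lactamase reporter; 5 h co-exposure to compound and 40 pM IL-6; values normalized to 300 pM IL-6 and 125 nM JAK inhibitor controls.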

Assay [5] deals with Glucocorticoid receptor (Homo sapiens) (UniProt P04150). As to the kind of experiment: GR-GFP Redistribution (AID 450;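 active = compounds whose dose series gives a full or clear partial fitted curve of increased nuclear translocation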; note: potency is the fitted concentration of half-maximal effect). The note with it: U2OS GR-GFP nuclear translocation, laser cytometry, 2 h.
Assay [6] shares this target. As to the kind of experiment: GR-EFC Redistribution (AID 451; calls by dose curve; note: potency is the fitted concentration of half-maximal effect). The note with it: CHO-K1 GR-EFC translocation, beta-gal luminescence, 2 h. The gist of the method:
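Translocation of GR-ED fusion to nuclear EA restores b-gal, read by luminescence after 1 h room-temperature detection. Engineered CHO-K1 biosensor cells, 1,000/well, exposed 2 h at 37 C to titrations up to 46 uM final.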

Assay [7] has as its target Mitogen-activated protein kinase 10 (Mus musculus) (UniProt Q61831). As to the kind of experiment: JNK3 AlphaScreen Assay (AID 530; active = well fitted curve in either direction with a large enough effect, not every such curve was filed as active;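 note: kinase came from lysate of stimulated human HepG2 cells; signal reports phosphorylation of biotinylated GST-cJun 1-79 at Ser73 with 10 µM ATP; % is set by controls: 0 for no effect and ±100 for the full control effect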). The gist of the method:
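Kinase buffer: 20 mM Tris-HCl pH 7.6, 10 mM MgCl2, 1 mM DTT, 0.1 mM Na3VO4, 0.01% Tween-20; ATP 10 uM. Substrate biotin-GST-cJun(1-79), enzyme from activated HepG2 lysates. Detection by Ser73 phospho-antibody AlphaScreen.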

Assay [8] has as its target 3',5'-cyclic-AMP phosphodiesterase 4B (Homo sapiens) (UniProt Q07343). In words: qHTS Assay for Inhibitors of PDE-IV (AID 607; active = well fitted activation curve with a large enough effect in the main read-out, with a control signal flat, not every such curve was filed as active; note: % of control where 0% means no effect). In outline:
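Live HEK293 cells with a modified cyclic nucleotide-gated (CNG) channel report intracellular cAMP via membrane-potential dye fluorescence (ex 535/em 590 nm). Endogenous PDE-IV was targeted. Compounds were tested at up to 22.9 uM final; RO 20-1724 100 uM served as control.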

Assay [9] deals with Guanine nucleotide-binding protein G(i) subunit alpha-1 (Homo sapiens) (UniProt P63096). In words: qHTS Assay for Inhibitors of RGS12 GoLoco Motif Activity (Green Fluorophore) (AID 879).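 Note: 0% = labeled peptide with Gαi1 and full inhibition = labeled peptide alone without protein; negative values mean loss of peptide binding seen as reduced polarization.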 In outline: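 A drop in FITC polarization marked displacement of the FITC-tagged RGS12 GoLoco peptide (10 nM) from Gαi1 (50 nM). Compounds were incubated 10 min at room temperature in Tris pH 7.5 buffer containing 150 mM NaCl, 0.1 mM GDP and 0.05% NP40; unlabeled peptide titration served as control.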

A short description of assay [10]: qHTS Assay for Identification of Small Molecule Agonists for Thrombopoietin (TPO) Signaling Pathway (AID 917). Note: % is set by controls: 0 for no effect and ±100 for the full control effect. The gist of the method: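 Stimulation at the TPO EC50 (26 pM final) was used to detect activators. Ba/F3 mouse cells bearing human TPO receptor and a luciferase reporter under the Glycoprotein IIb promoter were exposed to compounds for 24 hrs at 37 C.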

In assay [11] the target is Pyruvate kinase (Leishmania mexicana) (UniProt Q27686). As to the kind of experiment: qHTS Validation Assay for Inhibitors of Leishmania Mexicana Pyruvate Kinase (AID 945).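 Note: 0% = DMSO only neutral control wells.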 The gist of the method:
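Compounds are tested as eight-point concentration series. Reactions contain 0.2 nM LmPYK E451W, 0.5 mM PEP, 0.1 mM ADP, 7 mM MgCl2 and 50 mM KCl at pH 7.2, run 1 h at room temperature, then read by PKLight luminescence.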

For assay [12], the target named is Pyruvate kinase PKM (Homo sapiens) (UniProt P14618). As to the kind of experiment: qHTS Assay for Activators of Human Muscle Pyruvate Kinase (AID 954; active = well fitted curve in the direction sought with a large enough effect, not every such curve was filed as active;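 note: 0% = uninhibited enzyme and -100% = no enzyme or full thiadiazolimine inhibition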). In outline:
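Screening used highly purified human pyruvate kinase M2 under submaximal activity, with PEP at its Km and ADP below Km. After an hour at room temperature, ATP was read by luciferase luminescence.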

For assay [13], the target named is Alpha-galactosidase A (Homo sapiens) (UniProt P06280). As to the kind of experiment: Counterscreen for Glucocerebrosidase Inhibitors: qHTS Assay for Human alpha-Galactosidase at pH 4.5 (AID 992). Note: 0% is about no effect. In outline:
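Each compound is preincubated briefly with 2 nM enzyme before substrate addition (80 uM); plates then sit 20 min at ambient temperature, are quenched with 1M NaOH/1M glycine, and read fluorometrically.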

For assay [14], the target named is alpha-glucosidase (Oryza sativa, rice) (UniProt Q653V4). In words: Counterscreen for Glucocerebrosidase Inhibitors: qHTS Assay for Rice alpha-Glucosidase at pH 5.0 (AID 997).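 For activity change, negative = inhibition: 0% = full activity with enzyme and -100% = basal without enzyme.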 Note: potency is the fitted concentration of half-maximal effect. In outline: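 Endpoint fluorogenic assay at pH 5.0: compounds (0.7 nM to 77 uM) titrated against 4 nM rice enzyme and 400 uM 4-MU-alpha-glucoside for 20 min at room temperature; NaOH/glycine stop, read ex 365/em 440 nm, Hill-fitted AC50.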

Assay [15] addresses Muscarinic acetylcholine receptor M1 (Rattus norvegicus) (UniProt P08482). In words: qHTS Assay for Antagonists of Acetylcholine Muscarinic M1 Receptor: Measurement of IP-One Response (AID 944). Note: nearly all actives have a fitted effect of over 75% in size. The gist of the method: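 Antagonism was measured as loss of carbachol-driven (EC80) IP1 accumulation in CHO cells carrying rat M1, using a homogeneous IP-One TR-FRET kit read at 620 and 665 nm.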

For assay [16], the target named is Cytochrome P450 2C19 (Homo sapiens) (UniProt P33261). As to the kind of experiment: qHTS Assay for Inhibitors and Substrates of Cytochrome P450 2C19 (AID 899). Note: % is set by controls: 0 for no effect and ±100 for the full control effect; nearly all actives have a fitted effect of over 60% in size. The gist of the method: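 5nM enzyme + 10uM Luciferin-H EGE (=KM), 50mM KPO4; cpd pin-transferred, 10 min 37C; NADPH regen, 60 min 37C; stopped w/ luciferin detection reagent, 20 min; luminescence. Normalized to 57uM ketoconazole (AC100).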

Unmarked numbers belong to inactive results. Results filed as inconclusive are left out. Calls of active or inactive are those of the source. Unless noted, calls come from the whole dose curve; as a rule, active = well fitted curve in the direction sought with a large enough effect; inconclusive = small, poorly fitted or top-dose-only effect, or another doubt; inactive = no such curve, though single readings can be large; an effect the other way counts as inactive or inconclusive.

Pyruvate kinase (Leishmania mexicana), sequence (Q27686 2-499 E452W): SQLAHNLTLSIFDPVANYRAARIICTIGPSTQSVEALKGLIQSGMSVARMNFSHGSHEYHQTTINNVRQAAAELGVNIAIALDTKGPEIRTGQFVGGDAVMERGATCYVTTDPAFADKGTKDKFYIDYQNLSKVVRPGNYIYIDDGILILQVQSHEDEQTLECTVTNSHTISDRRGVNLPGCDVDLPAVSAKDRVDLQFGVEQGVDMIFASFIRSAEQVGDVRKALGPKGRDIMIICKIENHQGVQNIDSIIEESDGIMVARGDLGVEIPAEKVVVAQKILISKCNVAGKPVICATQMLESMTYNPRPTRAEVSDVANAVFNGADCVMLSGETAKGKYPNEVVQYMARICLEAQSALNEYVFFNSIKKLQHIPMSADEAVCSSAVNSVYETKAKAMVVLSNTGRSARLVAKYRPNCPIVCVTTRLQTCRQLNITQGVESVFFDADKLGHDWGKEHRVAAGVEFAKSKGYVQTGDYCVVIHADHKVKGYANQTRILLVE
3',5'-cyclic-AMP phosphodiesterase 4B (Homo sapiens), sequence (Q07343 whole entry, looked up): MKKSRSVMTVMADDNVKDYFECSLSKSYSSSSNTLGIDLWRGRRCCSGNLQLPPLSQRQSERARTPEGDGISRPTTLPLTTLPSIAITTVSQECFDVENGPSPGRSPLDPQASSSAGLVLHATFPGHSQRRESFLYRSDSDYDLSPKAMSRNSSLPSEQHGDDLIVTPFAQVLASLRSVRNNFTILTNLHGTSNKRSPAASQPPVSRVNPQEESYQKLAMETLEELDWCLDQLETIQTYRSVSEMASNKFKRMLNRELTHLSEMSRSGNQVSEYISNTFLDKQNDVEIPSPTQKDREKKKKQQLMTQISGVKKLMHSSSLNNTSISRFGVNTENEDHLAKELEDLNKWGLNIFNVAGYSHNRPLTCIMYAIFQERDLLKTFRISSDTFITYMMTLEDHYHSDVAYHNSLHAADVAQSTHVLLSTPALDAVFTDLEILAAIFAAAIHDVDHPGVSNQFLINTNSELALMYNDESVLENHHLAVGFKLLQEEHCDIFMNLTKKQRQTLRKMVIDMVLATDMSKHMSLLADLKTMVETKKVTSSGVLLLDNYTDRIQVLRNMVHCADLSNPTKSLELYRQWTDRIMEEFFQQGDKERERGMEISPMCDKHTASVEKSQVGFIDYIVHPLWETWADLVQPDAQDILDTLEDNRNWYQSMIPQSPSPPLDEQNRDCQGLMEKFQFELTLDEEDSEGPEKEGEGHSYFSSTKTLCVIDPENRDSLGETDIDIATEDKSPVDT
Alpha-galactosidase A (Homo sapiens), sequence (P06280 whole entry, looked up): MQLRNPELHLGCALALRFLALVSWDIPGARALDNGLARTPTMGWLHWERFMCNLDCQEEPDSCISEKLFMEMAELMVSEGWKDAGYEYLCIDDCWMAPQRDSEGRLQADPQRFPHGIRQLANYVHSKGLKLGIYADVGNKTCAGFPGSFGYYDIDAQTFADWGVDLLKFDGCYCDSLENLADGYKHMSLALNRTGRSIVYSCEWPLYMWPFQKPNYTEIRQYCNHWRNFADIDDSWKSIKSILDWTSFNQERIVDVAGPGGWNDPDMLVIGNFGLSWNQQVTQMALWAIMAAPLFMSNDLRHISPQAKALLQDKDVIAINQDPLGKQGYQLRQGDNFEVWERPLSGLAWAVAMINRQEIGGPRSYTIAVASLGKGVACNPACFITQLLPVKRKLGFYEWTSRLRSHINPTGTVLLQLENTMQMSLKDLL
Pyruvate kinase PKM (Homo sapiens), sequence (P14618 whole entry, looked up): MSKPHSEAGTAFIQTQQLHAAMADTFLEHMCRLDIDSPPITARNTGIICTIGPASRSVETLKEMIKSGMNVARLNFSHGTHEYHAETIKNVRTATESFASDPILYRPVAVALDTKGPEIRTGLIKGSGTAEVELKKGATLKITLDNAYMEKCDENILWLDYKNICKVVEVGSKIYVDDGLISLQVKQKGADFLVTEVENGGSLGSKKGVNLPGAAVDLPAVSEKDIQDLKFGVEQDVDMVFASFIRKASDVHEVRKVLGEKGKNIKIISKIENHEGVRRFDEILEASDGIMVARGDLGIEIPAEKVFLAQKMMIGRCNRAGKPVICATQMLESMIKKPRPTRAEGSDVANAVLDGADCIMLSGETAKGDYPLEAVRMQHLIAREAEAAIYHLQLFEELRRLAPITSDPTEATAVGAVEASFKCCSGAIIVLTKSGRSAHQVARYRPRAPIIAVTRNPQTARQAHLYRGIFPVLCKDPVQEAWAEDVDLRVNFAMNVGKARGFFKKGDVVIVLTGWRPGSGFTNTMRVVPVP
Cytochrome P450 1A2 (Homo sapiens), sequence (P05177 whole entry, looked up): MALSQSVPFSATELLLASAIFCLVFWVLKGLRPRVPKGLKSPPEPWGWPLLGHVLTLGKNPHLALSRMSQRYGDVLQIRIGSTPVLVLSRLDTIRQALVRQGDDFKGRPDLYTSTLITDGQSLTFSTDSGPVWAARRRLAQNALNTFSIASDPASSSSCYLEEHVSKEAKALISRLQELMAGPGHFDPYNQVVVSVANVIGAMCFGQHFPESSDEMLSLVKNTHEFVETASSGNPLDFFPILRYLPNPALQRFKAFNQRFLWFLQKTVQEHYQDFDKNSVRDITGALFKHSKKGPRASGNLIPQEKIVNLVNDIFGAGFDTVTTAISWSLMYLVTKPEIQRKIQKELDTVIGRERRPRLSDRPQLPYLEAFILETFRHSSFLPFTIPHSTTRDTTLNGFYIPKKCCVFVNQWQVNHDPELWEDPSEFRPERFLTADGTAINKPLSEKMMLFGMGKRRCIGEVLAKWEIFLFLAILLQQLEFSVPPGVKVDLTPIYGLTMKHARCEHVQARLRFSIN
Guanine nucleotide-binding protein G(i) subunit alpha-1 (Homo sapiens), sequence (P63096 whole entry, looked up): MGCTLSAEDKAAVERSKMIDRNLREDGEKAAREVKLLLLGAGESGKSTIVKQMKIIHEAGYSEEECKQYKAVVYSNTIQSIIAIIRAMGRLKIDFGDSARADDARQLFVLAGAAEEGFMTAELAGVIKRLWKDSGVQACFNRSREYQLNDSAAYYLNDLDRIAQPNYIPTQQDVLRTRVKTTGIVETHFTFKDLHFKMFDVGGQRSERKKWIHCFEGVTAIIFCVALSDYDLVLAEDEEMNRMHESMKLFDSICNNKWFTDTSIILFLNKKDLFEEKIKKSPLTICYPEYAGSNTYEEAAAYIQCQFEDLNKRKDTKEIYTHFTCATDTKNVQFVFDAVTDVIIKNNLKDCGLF
Glucocorticoid receptor (Homo sapiens), sequence (P04150 whole entry, looked up): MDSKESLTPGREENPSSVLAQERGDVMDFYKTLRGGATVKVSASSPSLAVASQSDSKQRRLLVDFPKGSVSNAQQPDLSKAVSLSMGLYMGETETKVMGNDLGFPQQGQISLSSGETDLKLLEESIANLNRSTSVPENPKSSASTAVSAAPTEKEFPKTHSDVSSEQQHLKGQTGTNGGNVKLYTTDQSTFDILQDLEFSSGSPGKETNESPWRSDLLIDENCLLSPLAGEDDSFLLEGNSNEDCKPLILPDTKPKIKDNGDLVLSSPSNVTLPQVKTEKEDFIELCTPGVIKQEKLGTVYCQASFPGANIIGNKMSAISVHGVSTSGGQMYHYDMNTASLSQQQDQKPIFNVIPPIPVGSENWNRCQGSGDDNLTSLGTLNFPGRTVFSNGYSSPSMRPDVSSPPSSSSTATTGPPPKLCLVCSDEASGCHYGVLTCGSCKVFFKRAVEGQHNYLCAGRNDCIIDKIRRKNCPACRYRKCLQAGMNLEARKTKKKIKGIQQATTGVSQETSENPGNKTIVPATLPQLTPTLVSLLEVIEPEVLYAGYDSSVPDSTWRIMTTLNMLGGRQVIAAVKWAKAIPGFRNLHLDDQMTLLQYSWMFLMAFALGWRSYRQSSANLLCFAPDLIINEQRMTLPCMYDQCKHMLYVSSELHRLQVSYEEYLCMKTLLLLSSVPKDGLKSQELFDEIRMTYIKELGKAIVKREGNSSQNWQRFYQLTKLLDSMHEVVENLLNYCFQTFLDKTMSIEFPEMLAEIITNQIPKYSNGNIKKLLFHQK
Muscarinic acetylcholine receptor M1 (Rattus norvegicus), sequence (P08482 whole entry, looked up): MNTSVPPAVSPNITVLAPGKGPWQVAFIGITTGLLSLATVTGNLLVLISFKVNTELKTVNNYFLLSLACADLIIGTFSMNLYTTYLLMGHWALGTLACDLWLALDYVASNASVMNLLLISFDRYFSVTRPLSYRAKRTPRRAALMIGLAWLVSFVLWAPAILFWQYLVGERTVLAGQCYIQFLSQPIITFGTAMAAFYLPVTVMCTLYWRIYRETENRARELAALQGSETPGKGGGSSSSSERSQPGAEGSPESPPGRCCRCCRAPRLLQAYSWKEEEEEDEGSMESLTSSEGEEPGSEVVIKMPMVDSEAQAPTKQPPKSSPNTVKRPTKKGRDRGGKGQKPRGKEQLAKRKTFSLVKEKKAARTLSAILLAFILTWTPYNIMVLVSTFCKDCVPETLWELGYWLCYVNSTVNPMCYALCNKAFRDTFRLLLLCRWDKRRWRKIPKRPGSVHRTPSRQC
Cytochrome P450 2C19 (Homo sapiens), sequence (P33261 whole entry, looked up): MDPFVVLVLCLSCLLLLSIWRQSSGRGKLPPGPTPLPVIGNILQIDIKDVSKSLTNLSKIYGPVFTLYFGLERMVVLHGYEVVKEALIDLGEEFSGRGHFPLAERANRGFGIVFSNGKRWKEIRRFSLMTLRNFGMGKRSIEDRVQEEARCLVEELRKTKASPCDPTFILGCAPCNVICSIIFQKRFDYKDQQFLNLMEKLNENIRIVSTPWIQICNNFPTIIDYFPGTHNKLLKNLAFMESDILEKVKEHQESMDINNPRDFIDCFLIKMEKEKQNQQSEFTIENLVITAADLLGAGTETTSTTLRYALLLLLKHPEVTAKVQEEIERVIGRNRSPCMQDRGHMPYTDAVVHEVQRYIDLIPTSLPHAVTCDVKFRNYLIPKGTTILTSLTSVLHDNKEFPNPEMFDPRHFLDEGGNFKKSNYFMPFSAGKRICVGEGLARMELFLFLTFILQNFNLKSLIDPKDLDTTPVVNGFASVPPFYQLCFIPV

As to `OC[C@@H]1O[C@@H](n2cnc3c(NC4CCCC4)ncnc32)[C@@H](O)[C@H]1O`, the activity change, negative = inhibition in [1] is -0.201% [at 38 µM]; in assay [3] it was 1.91% [at 38 µM]. Also, the Potency entry in assay [2], in assay [7], in [8] and in assay [14] was “inactive” throughout. In assay [4], the activity, negative = inhibition is 12.2% [at 38 µM]. Further, the Potency in [5] and in assay [6] was greater than 46 µM throughout. Further, the compound was called inactive in assay [9], in [10], in [11], in [12] and in assay [13].

Regarding `Cc1ccccc1/C=C\C1=NCCN1`, the values for the activity change, negative = inhibition in [1] and in [3] were -3.38% [at 38 µM] and -1.9% [at 38 µM], respectively. For the same compound, the Potency in [2] was 6.31 µM (active); in [5] it was greater than 46 µM; in [6], greater than 46 µM. Besides, the activity, negative = inhibition in [4] was 5.08% [at 38 µM]. Also, the Potency result in assay [7], in [8], in assay [15] and in [14] was “inactive” throughout. Moreover, the compound was called inactive in assay [9], in [11], in assay [12] and in [13].

In the case of `CSC(N)=NCCC[C@@H](N)C(=O)O`, the activity change, negative = inhibition was 19.2% [at 38 µM] in assay [1] and 6.92% [at 38 µM] in assay [3]. Besides, the Potency entry in assay [2], in assay [7], in [8], in assay [16], in assay [15] and in assay [14] was “inactive” each time. In assay [4], the activity, negative = inhibition was 10.5% [at 38 µM]. Further, the Potency in assay [5] and in assay [6] was greater than 46 µM each time. In addition, the outcome in assay [9], in assay [11], in assay [12] and in assay [13] was inactive.

With `C#C[C@H](N)CCC(=O)O`, the values for the activity change, negative = inhibition in assay [1] and in [3] were 2.59% [at 38 µM] and -4.34% [at 38 µM], respectively. The Potency entry in [2], in assay [7], in [8] and in assay [14] was “inactive” in each case. The activity, negative = inhibition in assay [4] was 1.65% [at 38 µM]. Besides, the Potency in assay [5] and in [6] was greater than 46 µM in each case. For the same compound, the result in [9], in assay [10], in [11], in assay [12] and in assay [13] was inactive.

For the compound `OC[C@@H]1NC[C@@H](O)[C@H]1O`, the results for the activity change, negative = inhibition in assay [1] and in assay [3] were 0.107% [at 38 µM] and 8.18% [at 38 µM], respectively. Also, the Potency result in assay [2], in [7] and in assay [8] was “inactive” each time. The activity, negative = inhibition in [4] was -5.61% [at 38 µM]. Further, the Potency in assay [5] was greater than 46 µM; in assay [6], greater than 46 µM; in assay [14], 12.6 µM (active). For the same compound, the result in assay [9], in assay [10], in assay [11] and in assay [12] was inactive.

Values taken from PubChem BioAssay (NCATS).
